An excerpt weighted towards active compounds, which were near 10% of everything screened.
HPGD block – HPGD (human) dehydrogenase inhibition; P15428; purified HPGD, NADH fluorescence kinetic, PGE2 substrate; Potency, µM, for the others: at the top dose activity change, negative = inhibition, hits mostly inhibitors; hit rate 4.3% among 150,000; AID 894; active = well fitted inhibition curve with a large enough effect, not every such curve was filed as active; inconclusive = small, poorly fitted or top-dose-only effect, or another doubt; inactive = no such curve, though single readings can be large or run the other way; note: potency is the fitted concentration of half-maximal effect
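20 nM HPGD preincubated 15 min at room temperature with compound in 50 mM Tris-HCl pH 8, 0.01% Tween 20. Started with 1 mM NAD+ and 30 uM prostaglandin E2; NADH fluorescence (360/450 nm) read 5 times over 30-s intervals, last minus first.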
PNC assembly inh – inhibitors of perinucleolar compartment assembly. activity change (PNC), negative = inhibition, % at 10 µM. hit rate 3.1% among 140,000. PC3M PTB-GFP, PNC prevalence imaging, 16 h; active compounds read low. AID 2417;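 active = readout at or below -70, meaning at least 70% loss of cells showing the perinucleolar compartment, a nuclear body marking cancer cells; inconclusive = readout between -30 and a set limit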;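 note: plate controls were DMSO wells for no effect and camptothecin positive control wells for full effect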
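Read-out is percentage of cells bearing a perinucleolar compartment, from automated 20x imaging of fixed, Hoechst-stained PC3M PTB-GFP cells. Cells were seeded 4 h, then exposed 16 h to compound (23 nl of library stock) in duplicate plates.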
aGal spleen mod – inhibits or activates alpha-galactosidase in human spleen homogenate. human spleen homogenate, 4MU-alpha-Gal fluorescence, 40 min. Potency, µM (series often up to 80 µM), for inactives: at the top dose activity change, negative = inhibition, actives largely listed as inhibitors. hit rate 0.008% among 240,000. AID 2107;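 note: potency is the fitted concentration of half-maximal effect; 0% = enzyme with vehicle and -100% = no enzyme basal signal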
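Inhibition or activation of alpha-galactosidase in human spleen homogenate is scored by 4-MU fluorescence after 40 min at 37C, pH 5.0, with 1 mM substrate. AC50s come from concentration-response fitted to the Hill equation.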
ALDH1A1 inh – inhibitors of human aldehyde dehydrogenase 1A1; Potency, µM (highest dose often 75.3 µM), without a hit: at the top dose activity, negative = inhibition, hits mostly inhibitors; hit rate 7.3% among 220,000; Purified ALDH1A1, NADH fluorescence, propionaldehyde substrate; AID 1030; active = well fitted inhibition curve with a large enough effect, not every such curve was filed as active; inconclusive = small, poorly fitted or top-dose-only effect, or another doubt; inactive = no such curve, though single readings can be large or run the other way;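 note: potency is the fitted concentration of half-maximal effect; plate controls were no enzyme wells and a reference inhibitor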
Target sequence (P00352 whole entry, looked up): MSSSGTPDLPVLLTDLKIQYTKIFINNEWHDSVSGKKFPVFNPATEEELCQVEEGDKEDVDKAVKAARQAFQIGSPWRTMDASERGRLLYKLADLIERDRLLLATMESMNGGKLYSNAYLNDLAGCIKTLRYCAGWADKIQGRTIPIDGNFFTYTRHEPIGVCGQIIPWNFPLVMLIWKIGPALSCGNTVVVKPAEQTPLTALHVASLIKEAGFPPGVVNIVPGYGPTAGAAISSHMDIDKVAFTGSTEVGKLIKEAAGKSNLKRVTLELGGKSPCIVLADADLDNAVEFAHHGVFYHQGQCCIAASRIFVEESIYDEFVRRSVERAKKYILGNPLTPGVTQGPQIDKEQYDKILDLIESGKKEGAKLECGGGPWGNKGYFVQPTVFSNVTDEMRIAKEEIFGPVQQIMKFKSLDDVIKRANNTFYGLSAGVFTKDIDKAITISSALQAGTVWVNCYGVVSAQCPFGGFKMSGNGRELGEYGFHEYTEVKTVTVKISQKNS
12-hLO inh – blocks human 12-lipoxygenase activity; P18054; hit rate 0.12% among 150,000; Potency, µM (series often up to 57.1 µM), for inactives: top-dose activity change, negative = inhibition, most hits filed as inhibitors; purified 12-hLO, xylenol orange hydroperoxide absorbance; AID 1452; note: potency is the fitted concentration of half-maximal effect; nearly all actives have a fitted effect of over 55% in size
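150 nM 12hLO, 25 mM Hepes pH 7.0 + 0.01% Triton X-100; cpd preinc 15 min RT; 40 uM arachidonic acid, 30 min RT; Fe-XO 30 min; A573/A405 ratio as read-out.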
GLA inh pH 4.5 – blocks human alpha-galactosidase A at pH 4.5; purified enzyme, 4-MU-alpha-Gal fluorescence, pH 4.5; 230,000 tested, under 10 active; activity change, negative = inhibition, % at 105 µM; AID 1467;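 note: 0% = full activity with enzyme and -100% = basal without enzyme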
Starred values were filed as active, the others as inactive; ? = inconclusive; . = no result given; [ ] = dose if it differs, or a comment. Unless noted, calls come from the whole dose curve; as a rule, active = well fitted curve in the direction sought with a large enough effect; inconclusive = small, poorly fitted or top-dose-only effect, or another doubt; inactive = no such curve, though single readings can be large; an effect the other way counts as inactive or inconclusive. Unless noted, % is set by controls: 0 for no effect and ±100 for the full control effect.

SMILES	HPGD block	PNC assembly inh	aGal spleen mod	ALDH1A1 inh	12-hLO inh	GLA inh pH 4.5
CCC(C)c1ccccc1NC(=O)COC(=O)CCc1cc(OC)c(OC)c(OC)c1 (stereo not given)	-3%	33	-1%	8%	-3%	-6
Cc1ccccc1C(=O)NC(=S)Nc1ccccc1N1CCCC1	.	.	-2%	25µM*	.	4
COc1ccc(O)c(C(=O)C2c3ccccc3C(=O)N2c2ccc(C)cc2)c1 (stereo not given)	.	.	9%	11µM*	.	-12
CN(C)c1nc(OCCOC(=O)COc2ccc(Cl)cc2Cl)nc(N(C)C)n1	-5%	5	3%	10%	-5%	-12
CC(C)(SCc1ccccc1)[C@H](N)C(=O)O	2%	.	.	1%[13.5 µM]	-3%[11.4 µM]	.
CCCCn1cnc2c(SC)ncnc21	-10%	.	.	-4%[13.5 µM]	2%[11.4 µM]	.
Cc1ccc(-n2c(CSc3nc(C)cc(C)n3)nnc2SCC(=O)N2CCCC2)cc1	3%	-100*	-3%	?	-7%	-6
N#CCCSc1nc(N2CCOCC2)c2c(c1C#N)CCCC2	-4%	?	3%	13µM*	-4%	-6
CC(=O)OC1CC(OC(C)=O)[C@]2(C)C(CC(=O)[C@]3(C)C2CC[C@@]2(C)C(c4ccoc4)OC(=O)C4O[C@@]423)C1(C)C (stereo not given in full)	-1%	.	-27%	1%	-1%	1
O=C(OCC(=O)N1CCc2ccccc21)c1ccc[nH]c1=O	.	.	5%	-15%	.	-6
CN(C(=O)CC(=O)Nc1ccc(Cl)c(Cl)c1)c1ccccc1	.	.	11%	?	.	2
COc1ccc(/C=C/C(=O)c2ccc(C)c([N+](=O)[O-])c2)cc1O	22µM*	43	-7%	22µM*	-25%	10
c1ccc(-c2cc(-c3nnc4n3N=C(c3ccc5ccccc5c3)CS4)[nH]n2)cc1	-13%	?	10%	0%	2%	-4
O=S(=O)(CCc1ccccc1)c1nnnn1C1CCCCC1	0%	.	4%	-13%	.	-3
Cc1ccccc1-n1nnnc1SC1CCOC1=O (stereo not given)	-12%	-19	-2%	11µM*	1%	0
COc1ccc(C(=O)Nc2c(Cl)cc(Cl)cc2C(=O)N2CCOCC2)cc1	.	.	0%	-2%	.	5
Cc1cc(NS(=O)(=O)c2ccc(NC(=O)CSc3nc4ncccc4[nH]3)cc2)nc(C)n1	.	.	-10%	.	.	-24
CN(C)S(=O)(=O)c1cccc(NC(=O)CN2C(=O)C3C4C=CC(C4)C3C2=O)c1 (stereo not given)	2%	17	-8%	2%	-3%	4
O=C(CN(c1ccc2c(c1)OCCO2)S(=O)(=O)c1ccccc1)N1CCN(Cc2ccccc2)CC1	.	.	6%	-10%	.	-12
CC(C)c1ccc(SCc2noc(C(=O)NCC3CCCO3)c2C(=O)O)cc1 (stereo not given)	7.9µM*	34	-12%	?	3%	-13
CC(C)c1ccc(C(=O)NCCCN(C)C)cc1	14µM*	?	0%	2%	2%	4
Cc1ccc(S(=O)(=O)/N=C/N(C)C)cc1	-7%	-6	5%	10%	-2%	-2
CC(C)OC(=O)c1ccc(NC(=O)c2cncc(Br)c2)cc1	.	.	-5%	18µM*	.	-1
O=C(NC(=S)Nc1ccc(S(=O)(=O)NC2CCCCC2)cc1)c1cccs1	.	?	-1%	2%	5µM*	1
Cc1ccc2cccc(OCCOCCOc3ccccc3Br)c2n1	-10%	23	-2%	-4%	-6%	2

From PubChem
